Experimental data: PubChem BioAssay AID2061323 (National Center for Advancing Translational Sciences (NCATS), 2025)
Inconclusive results are not listed. Activity calls are given as the source filed them. The call rests on the fitted dose curve; in most records, active means well fitted inhibition curve with a large enough effect; inconclusive means small, poorly fitted or top-dose-only effect; inactive means flat fitted curve, though single readings scatter.

Assay: Identification of antibody-drug conjugate (ADC) payloads which are substrates of ATP-binding cassette drug efflux transporters: ABCG2-HEK293-R5 cell line
Conditions: ABCG2-HEK293-R5 viability, CellTiter-Glo ATP luminescence, 48 h
Text: Antibody-drug conjugates (ADCs) feature an antibody recognizing a specific protein joined to a potent toxic payload. Numerous antibody-drug conjugates have received FDA approval; however, clinical resistance arises. Resistance mechanisms include decreased expression or mutation of the antibody target, impaired payload release, or increased expression of ATP-binding cassette (ABC) efflux transporters associated with multidrug resistance. We therefore sought to characterize the interaction of ABC multidrug transporters with ADC payloads. We performed a high-throughput screen with 27 common ADC payloads using cells lines expressing ABC transporters P-glycoprotein (P-gp, encoded by ABCB1) or ABCG2 (encoded by ABCG2). Confirmatory assays were also performed using cells transfected to express P-gp, ABCG2, or MRP1 (encoded by ABCC1). Several commonly used ADC payloads were substrates of P-gp, including calicheamicin gamma1, monomethyl auristatin E, DM1, and DM4. All the pyrrolobenzodiazepines tested - SJG136, SGD-1882, SG2057, and SG3199 - were substrates of P-gp, ABCG2, and MRP1. […] These findings highlight the risk of transporter-mediated resistance with certain ADC payloads and underscore the importance of selecting payloads that evade ABC transporter recognition in future ADC development.
HEK-293 cells were transfected with empty vector (pcDNA) or vector containing the human ABCB1 (MDR-19), ABCG2 (R-5), or ABCC1 gene (MRP1) and were maintained in EMEM with 2 mg/mL G418 added to maintain transporter expression. The HeLa derivative KB-3-1 and the P-gp overexpressing KB-8-5-11 subline were maintained in DMEM; KB-8-5-11 additionally received 100 ng/mL colchicine. H460 parental cells were obtained from the Division of Cancer Treatment and Diagnosis Tumor Repository, National Cancer Institute at Frederick, MD and were cultured in RPMI. The ABCG2 expressing subline H460 MX20 was generated by selecting H460 cells in 20 nM mitoxantrone. Media in all cases was supplemented with 10% FBS and 1% penicillin-streptomycin. We explored 27 common ADC payloads, in two orthogonal, paired cell line sets-a drug selected and transfected set for each transporter--to identify substrates of the ABC transporters P-gp and ABCG2. Compounds were sourced from Levena Biopharma (San Diego, CA), Selleck Chem (Houston, TX), ChemieTek (Indianapolis, IN), or Microsource Discovery Systems (Gaylordsville, CT). Screening was performed as previously described. Briefly, cells were plated at a density of 500 cells/well in 1536 well plates with compounds added using a 1536-head pin tool (Kalypsys, San Diego CA). Cells were incubated with cytotoxic drugs and processed with CellTiter Glo reagent (Promega, Madison, WI) to determine viability after 48 hours. P-gp substrates were identified by comparing compound activity between paired sets of low-expressing (sensitive) and over-expressing (resistant) cell lines.

Which Potency does the source give for `CC(C)(C)OC(=O)Nc1ccc2[nH]c(C(=O)N3C[C@@H](CCl)c4c3cc(O)c3ccccc43)cc2c1` here?
The Potency was 33.6 nM (active).

For `COC(=O)c1cc2c3c(cc(O)c2[nH]1)N(C(=O)c1cc2cc(OC)c(OC)c(OC)c2[nH]1)CC3CCl` (stereo not given), which Potency is on record?
Its Potency is 4.2 nM (active).

With `CN(C)CCOc1ccc2[nH]c(C(=O)N3C[C@@H](CCl)c4c3cc(O)c3ccccc43)cc2c1` as the compound, how does the Potency read?
The Potency was 1.7 nM (active).

For `CCN[C@H]1CO[C@@H](O[C@H]2[C@H](O[C@H]3C#C/C=C\C#C[C@]4(O)CC(=O)C(NC(=O)OC)=C3/C4=C\CSSSC)O[C@H](C)[C@@H](NO[C@H]3C[C@H](O)[C@H](SC(=O)c4c(C)c(I)c(O[C@@H]5O[C@@H](C)[C@H](O)[C@@H](OC)[C@H]5O)c(OC)c4OC)[C@@H](C)O3)[C@@H]2O)C[C@@H]1OC`, which Potency is on record?
The Potency was 3.8 nM (active).

With `CCN(C(C)=O)[C@H]1CO[C@@H](O[C@H]2[C@H](O[C@H]3C#C/C=C\C#C[C@]4(O)CC(=O)C(NC(=O)OC)=C3/C4=C\CSSSC)O[C@H](C)[C@@H](NO[C@H]3C[C@H](O)[C@H](SC(=O)c4c(C)c(I)c(O[C@@H]5O[C@@H](C)[C@H](O)[C@@H](OC)[C@H]5O)c(OC)c4OC)[C@@H](C)O3)[C@@H]2O)C[C@@H]1OC` as the compound, how does the Potency read?
Its Potency is 67.1 nM (active).
